{"source": "the supplement of paper PMC8728848", "binders": {"B1": {"name": "SpnanA (Streptococcus pneumoniae), P62575 (protein)", "chain": "MVIEKEDVETNASNGQRVDLSSELDKLKKLENATVHMEFKPDAKAPAFYNLFSVSSATKKDEYFTMAVYNNTATLEGRGSDGKQFYNNYNDAPLKVKPGQWNSVTFTVEKPTAELPKGRVRLYVNGVLSRTSLRSGNFIKDMPDVTHVQIGATKRANNTVWGSNLQIRNLTVYNRALTPEEVQKRS"}}, "experiment_in_all_cases": "glycan array binding signal (z-score within array); higher = stronger binding", "settings_in_all_cases": "glycan notation: IUPAC condensed, linker removed", "key": {"[1]": {"target": "Fuc(a1-2)Gal(b1-3)GlcNAc(b1-2)Man(a1-3)[Fuc(a1-2)Gal(b1-3)GlcNAc(b1-2)Man(a1-6)]Man(b1-4)GlcNAc(b1-4)GlcNAc", "in_short": "(§1)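 From the Consortium for Functional Glycomics database, 3228 arrays were curated, keeping only those whose protein sequence was available. Binding is given as a within-array Z-score averaged across arrays sharing a protein sequence and across linkers. Negative Z-scores can be read as non-binding.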"}, "Fuc(a1-2)Gal(b1-4)GlcNAc": {"target": "Fuc(a1-2)Gal(b1-4)GlcNAc", "in_short": "as §1"}, "[2]": {"target": "Fuc(a1-2)Gal(b1-4)GlcNAc(b1-2)[Fuc(a1-2)Gal(b1-4)GlcNAc(b1-4)]Man(a1-3)[Fuc(a1-2)Gal(b1-4)GlcNAc(b1-2)Man(a1-6)]Man(b1-4)GlcNAc(b1-4)GlcNAc", "in_short": "as §1"}, "[3]": {"target": "Fuc(a1-2)Gal(b1-4)[Fuc(a1-3)]GlcNAc(b1-2)[Fuc(a1-2)Gal(b1-4)[Fuc(a1-3)]GlcNAc(b1-4)]Man(a1-3)[Fuc(a1-2)Gal(b1-4)[Fuc(a1-3)]GlcNAc(b1-2)Man(a1-6)]Man(b1-4)GlcNAc(b1-4)GlcNAc", "in_short": "as §1"}, "[4]": {"target": "Fuc(a1-2)[GalNAc(a1-3)]Gal(b1-4)[Fuc(a1-3)]GlcNAc", "in_short": "as §1"}, "[5]": {"target": "Fuc(a1-3)[Gal(b1-4)]GlcNAc", "in_short": "as §1"}, "[6]": {"target": "Fuc(a1-3)[Gal(b1-4)]GlcNAc(b1-2)Man(a1-3)[Fuc(a1-3)[Gal(b1-4)]GlcNAc(b1-2)Man(a1-6)]Man(b1-4)GlcNAc(b1-4)GlcNAc", "in_short": "as §1"}, "Gal(a1-3)Gal(b1-4)GlcNAc": {"target": "Gal(a1-3)Gal(b1-4)GlcNAc", "in_short": "as §1"}, "[7]": {"target": "Gal(a1-3)Gal(b1-4)[Fuc(a1-3)]GlcNAc", "in_short": "as §1"}, "Gal(b1-3)Gal": {"target": "Gal(b1-3)Gal", "in_short": "as §1"}, "[8]": {"target": "Gal(b1-4)GlcNAc(b1-2)Man(a1-3)[Man(a1-6)]Man(b1-4)GlcNAc(b1-4)GlcNAc", "in_short": "as §1"}, "[9]": {"target": "Gal(b1-4)GlcNAc(b1-3)[GlcNAc(b1-6)]Gal(b1-4)GlcNAc", "in_short": "as §1"}, "[10]": {"target": "Gal(b1-4)GlcNAc(b1-6)GalNAc", "in_short": "as §1"}, "Gal(b1-6)Gal": {"target": "Gal(b1-6)Gal", "in_short": "as §1"}, "Gal6S(b1-4)Glc6S": {"target": "Gal6S(b1-4)Glc6S", "in_short": "as §1"}, "GalNAc(a1-3)GalNAc": {"target": "GalNAc(a1-3)GalNAc", "in_short": "as §1"}, "GlcA(b1-3)GlcNAc": {"target": "GlcA(b1-3)GlcNAc", "in_short": "as §1"}, "[11]": {"target": "GlcNAc(b1-3)Gal(b1-3)GalNAc", "in_short": "as §1"}, "[12]": {"target": "GlcNAc(b1-3)[GlcNAc(b1-6)]Gal(b1-4)GlcNAc", "in_short": "as §1"}, "[13]": {"target": "GlcNAc(b1-3)[GlcNAc(b1-6)]GalNAc", "in_short": "as §1"}, "Man(a1-2)Man(a1-3)Man": {"target": "Man(a1-2)Man(a1-3)Man", "in_short": "as §1"}, "Man(b1-4)GlcNAc": {"target": "Man(b1-4)GlcNAc", "in_short": "as §1"}, "[14]": {"target": "Neu5Ac(a2-3)Gal(b1-3)GalNAc6S", "in_short": "as §1"}, "[15]": {"target": "Neu5Ac(a2-3)Gal(b1-3)GlcNAc", "in_short": "as §1"}, "[16]": {"target": "Neu5Ac(a2-3)Gal(b1-3)[Neu5Ac(a2-3)Gal(b1-4)]GlcNAc", "in_short": "as §1"}, "[17]": {"target": "Neu5Ac(a2-3)Gal(b1-3)[Neu5Ac(a2-6)]GalNAc", "in_short": "as §1"}, "[18]": {"target": "Neu5Ac(a2-3)Gal(b1-4)GlcNAc(b1-2)Man", "in_short": "as §1"}, "[19]": {"target": "Neu5Ac(a2-3)Gal(b1-4)GlcNAc6S", "in_short": "as §1"}, "[20]": {"target": "Neu5Ac(a2-3)Gal(b1-4)[Fuc(a1-3)]GlcNAc(b1-3)Gal(b1-4)[Fuc(a1-3)]GlcNAc(b1-3)Gal(b1-4)[Fuc(a1-3)]GlcNAc", "in_short": "as §1"}, "[21]": {"target": "Neu5Ac(a2-3)Gal6S(b1-4)GlcNAc", "in_short": "as §1"}, "[22]": {"target": "Neu5Ac(a2-3)[Neu5Ac(a2-6)]GalNAc", "in_short": "as §1"}, "[23]": {"target": "Neu5Ac(a2-6)GalNAc(b1-4)GlcNAc6S", "in_short": "as §1"}, "[24]": {"target": "Neu5Ac9Ac(a2-3)Gal(b1-4)GlcNAc", "in_short": "as §1"}}, "note": "This is one part of a sample in which the strongest signals are shown more often than they occur.", "data": [{"binder": "B1", "values": [{"measurement": "glycan array binding signal (z-score)", "setting": "[1]", "result": -0.237}, {"measurement": "glycan array binding signal (z-score)", "setting": "Fuc(a1-2)Gal(b1-4)GlcNAc", "result": -0.29}, {"measurement": "glycan array binding signal (z-score)", "setting": "[2]", "result": -0.131}, {"measurement": "glycan array binding signal (z-score)", "setting": "[3]", "result": -0.066}, {"measurement": "glycan array binding signal (z-score)", "setting": "[4]", "result": 0.018}, {"measurement": "glycan array binding signal (z-score)", "setting": "[5]", "result": -0.28}, {"measurement": "glycan array binding signal (z-score)", "setting": "[6]", "result": -0.169}, {"measurement": "glycan array binding signal (z-score)", "setting": "Gal(a1-3)Gal(b1-4)GlcNAc", "result": -0.256}, {"measurement": "glycan array binding signal (z-score)", "setting": "[7]", "result": -0.262}, {"measurement": "glycan array binding signal (z-score)", "setting": "Gal(b1-3)Gal", "result": -0.211}, {"measurement": "glycan array binding signal (z-score)", "setting": "[8]", "result": 0.687}, {"measurement": "glycan array binding signal (z-score)", "setting": "[9]", "result": -0.29}, {"measurement": "glycan array binding signal (z-score)", "setting": "[10]", "result": -0.295}, {"measurement": "glycan array binding signal (z-score)", "setting": "Gal(b1-6)Gal", "result": -0.199}, {"measurement": "glycan array binding signal (z-score)", "setting": "Gal6S(b1-4)Glc6S", "result": -0.104}, {"measurement": "glycan array binding signal (z-score)", "setting": "GalNAc(a1-3)GalNAc", "result": -0.233}, {"measurement": "glycan array binding signal (z-score)", "setting": "GlcA(b1-3)GlcNAc", "result": 6.22}, {"measurement": "glycan array binding signal (z-score)", "setting": "[11]", "result": -0.164}, {"measurement": "glycan array binding signal (z-score)", "setting": "[12]", "result": -0.211}, {"measurement": "glycan array binding signal (z-score)", "setting": "[13]", "result": -0.222}, {"measurement": "glycan array binding signal (z-score)", "setting": "Man(a1-2)Man(a1-3)Man", "result": -0.228}, {"measurement": "glycan array binding signal (z-score)", "setting": "Man(b1-4)GlcNAc", "result": -0.307}, {"measurement": "glycan array binding signal (z-score)", "setting": "[14]", "result": 3.01}, {"measurement": "glycan array binding signal (z-score)", "setting": "[15]", "result": 3.08}, {"measurement": "glycan array binding signal (z-score)", "setting": "[16]", "result": 6.34}, {"measurement": "glycan array binding signal (z-score)", "setting": "[17]", "result": 3.24}, {"measurement": "glycan array binding signal (z-score)", "setting": "[18]", "result": 2.64}, {"measurement": "glycan array binding signal (z-score)", "setting": "[19]", "result": 3.89}, {"measurement": "glycan array binding signal (z-score)", "setting": "[20]", "result": -0.268}, {"measurement": "glycan array binding signal (z-score)", "setting": "[21]", "result": 2.91}, {"measurement": "glycan array binding signal (z-score)", "setting": "[22]", "result": 2.61}, {"measurement": "glycan array binding signal (z-score)", "setting": "[23]", "result": -0.062}, {"measurement": "glycan array binding signal (z-score)", "setting": "[24]", "result": -0.089}]}]}
